From PubChem BioAssay AID720641 (ICCB-Longwood Screening Facility, Harvard Medical School, 2013) come the findings set out here.

Out of some 170,000 compounds screened, about 900 (0.53%) were called active.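 The calls were made as follows: active = relative growth at most 50% at the other temperature and 20+ points below 30 °C, or under 10% at both; inactive = the rest, inconclusive results apart.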 What follows is part of a selection rich in actives, with near analogues and random picks from the rest.

A short description of the assay: Staphylococcus aureus RN4220 growth blockers – two temperatures, LtaS inhibitor project, primary screen (AID 720641). The conditions noted are these: S. aureus RN4220 growth, OD600, 20 h, 42 °C, stronger effect = lower value.

For the compound `FC(F)(F)C1CCCN(c2nsc3ccccc23)C1` (stereo unspecified), the relative growth is -0.41% (active). Moreover, where the note is “measured here: growth at 30 °C”, the relative growth was -0.5%.

As for `CS(=O)(=O)NCCNc1cc(-c2ccccc2)nc2ccccc12`, the relative growth was 99.5% (inactive). Besides, the relative growth (measured here: growth at 30 °C) turned out to be 72.5%.

In the case of `CCc1ccc(NC(=O)Nc2ccccc2)cc1`, the relative growth is 93.4% (inactive). Further, the relative growth (measured here: growth at 30 °C) came out at 96.9%.

Turning to `Cc1ccc(CNCc2cccn2-c2sc(C)c(C)c2C(=O)O)cc1`, the relative growth was 87.6% (inactive). Where the note is “measured here: growth at 30 °C”, the relative growth worked out at 76.5%.

For the compound `CCN1CCCC1CNC(=O)c1nnc(Cc2ccccc2OC)o1` (stereo unspecified), the relative growth was 79.5% (inactive). The relative growth (measured here: growth at 30 °C) stood at 88.3%.

Consider `O=C(Nc1ccccc1)Nc1ccc(Cl)c(Cl)c1`, for which the relative growth is 2.14% (active). Further, the relative growth (measured here: growth at 30 °C) was 2.42%.

Take `CC(C)(C)C(=O)Nc1ccc(Br)cc1`: the relative growth was 109% (inactive). Also, the relative growth (measured here: growth at 30 °C) was 84.5%.

In the case of `CCCCN(CC)S(=O)(=O)c1ccc(C(=O)Nc2nnc(-c3ccc(Cl)s3)o2)cc1`, the relative growth is 0.22% (active). Also, the relative growth (measured here: growth at 30 °C) was 0.29%.

`CCOC(=O)c1cc2oc(C)cc2n1CCCN1C(=O)c2ccccc2C1=O`: the relative growth was -0.65% (active). Besides, the relative growth (measured here: growth at 30 °C) was -0.53%.

Consider `Cc1cc(C)c(NC(=O)C2CC3c4ccccc4C2C2C=CC=CC32)c(C)c1` (stereo unspecified), for which the relative growth was 123% (inactive). For the same compound, where the note is “measured here: growth at 30 °C”, the relative growth was 88.2%.

As to `Cc1c(/C=C/C(=O)Oc2ccc(C#N)cc2)sc2ccccc12`, the relative growth was 110% (inactive). In addition, under “measured here: growth at 30 °C”, the relative growth is 87.3%.

For `c1snnc1C12CC3CC(CC(C3)C1)C2`, the relative growth is 103% (inactive). In addition, for the setting “measured here: growth at 30 °C”, the relative growth was found to be 109%.

Regarding `CCCOc1c(Br)cc(C(=O)O)cc1OC`, the relative growth was 90.2% (inactive). The relative growth (measured here: growth at 30 °C) is 101%.

For `CC(=O)Oc1ccc(OC(C)=O)c2c1C1C=CC2CC1`, the relative growth is 105% (inactive). Besides, where the note is “measured here: growth at 30 °C”, the relative growth worked out at 99.4%.

As to `CC(NC(=O)CN1CCc2sccc2C1c1cccs1)c1ccc2c(c1)OCCO2` (stereo unspecified), the relative growth was 116% (inactive). The relative growth (measured here: growth at 30 °C) turned out to be 98.8%.

Take `Cc1c(C(=O)NC2CCCC2)oc2ccc(S(=O)(=O)N(C)C3CCCCC3)cc12`: the relative growth is 142% (inactive). Besides, where the note is “measured here: growth at 30 °C”, the relative growth was found to be 89.2%.

`CCNS(=O)(=O)c1ccc(NC(=O)Nc2cccc(C(F)(F)F)c2)cc1`: the relative growth was 98.8% (inactive). Moreover, the relative growth (measured here: growth at 30 °C) was 83.1%.

With `CS(=O)(=O)c1ccc(-c2nnc(NC(=O)c3ccc4c(c3)OCCO4)o2)cc1`, the relative growth was 84.8% (inactive). The relative growth (measured here: growth at 30 °C) turned out to be 85.3%.

Regarding `CC(=O)Nc1ccc2nc3c(cc2c1)[nH]c1ccccc13`, the relative growth was 114% (inactive). For the same compound, the relative growth (measured here: growth at 30 °C) stood at 93.5%.

In the case of `CC(C)(C)C(=O)CN1C(=O)c2ccccc2C1=O`, the relative growth is 129% (inactive). Under “measured here: growth at 30 °C”, the relative growth worked out at 89.2%.

Turning to `CCN(CC(=O)NCc1ccc(Cl)cc1)C(=O)c1c(C)noc1C`, the relative growth was 84.2% (inactive). Also, the relative growth (measured here: growth at 30 °C) was determined as 95.1%.

Take `Cc1nc(/N=C(/N)NC(=O)Cc2ccccc2)nc2ccccc12`: the relative growth is 93.2% (inactive). Also, where the note is “measured here: growth at 30 °C”, the relative growth was found to be 87.1%.

As for `O=S(=O)(Nc1ccc2cn[nH]c2c1)c1ccccc1`, the relative growth was 105% (inactive). Also, the relative growth (measured here: growth at 30 °C) turned out to be 98.5%.

Turning to `Cc1cnc(C(=O)OCc2cc(=O)n3ccsc3n2)cn1`, the relative growth is 86.6% (inactive). The relative growth (measured here: growth at 30 °C) was 101%.

Consider `CC(=O)OCC(=O)CC12CC3CC(CC(C3)C1)C2`, for which the relative growth is 83.3% (inactive). Moreover, the relative growth (measured here: growth at 30 °C) turned out to be 93.7%.

For `CCc1ccc2[nH]c(=O)c(CN(Cc3ccco3)C(=S)NCC(C)C)cc2c1`, the relative growth is 84% (inactive). Under “measured here: growth at 30 °C”, the relative growth was found to be 74.7%.

Regarding `CCOC(=O)c1cc2n(c1N)-c1ccccc1C2=O`, the relative growth was 85.9% (inactive). Besides, where the note is “measured here: growth at 30 °C”, the relative growth came to 71.7%.

Regarding `CCC(CC)C(=O)N(c1ccc(OC)cc1OC)C1C=CS(=O)(=O)C1` (stereo unspecified), the relative growth was 99.8% (inactive). The relative growth (measured here: growth at 30 °C) came out at 90.8%.

In the case of `Cc1ccc(CNC(=O)c2ccc(CS(=O)Cc3cccc(Cl)c3)o2)cc1` (stereo unspecified), the relative growth is 116% (inactive). In addition, the relative growth (measured here: growth at 30 °C) is 82.8%.

On to `Cc1cc(NC(=O)c2cc3ccc4cccnc4c3[nH]2)no1`, for which the relative growth is 108% (inactive). Besides, the relative growth (measured here: growth at 30 °C) is 92.6%.

Regarding `CCc1ccc(CNC(=O)c2ccc(CS(=O)c3ccc(Br)cc3)o2)cc1` (stereo unspecified), the relative growth was 19.5% (active). Besides, under “measured here: growth at 30 °C”, the relative growth came to 45.9%.

Take `C=CCn1c(C)nnc1SCCN1C(=O)c2ccccc2S1(=O)=O`: the relative growth was 91.3% (inactive). Moreover, the relative growth (measured here: growth at 30 °C) came out at 93.1%.

With `CO/N=C(/C(=O)N[C@@H]1C(=O)N2C(C(=O)O)=C(CSc3nc(=O)c(O)nn3C)CS[C@H]12)c1csc(N)n1`, the relative growth was -0.87% (active). Further, the relative growth (measured here: growth at 30 °C) was -0.54%.

As to `Cn1c(NCc2ccccc2)nc2ccccc21`, the relative growth is 105% (inactive). In addition, the relative growth (measured here: growth at 30 °C) worked out at 64.6%.

With `CC1=Nc2c(ccc3cccnc23)C1(C)C`, the relative growth is 3.05% (active). For the setting “measured here: growth at 30 °C”, the relative growth was found to be 2.08%.

In the case of `CN1CCN(c2nc(C34CC5CC(CC(C5)C3)C4)cs2)CC1`, the relative growth is -0.89% (active). Also, under “measured here: growth at 30 °C”, the relative growth is -0.63%.

Consider `NC(=O)C1CCN(C(=O)CSc2ccc3ccccc3c2)CC1`, for which the relative growth was 84.3% (inactive). Moreover, the relative growth (measured here: growth at 30 °C) amounted to 94.8%.

In the case of `CSc1ccc(Cl)c(C(=O)OCC(=O)N2CCC(C)CC2)c1`, the relative growth is 102% (inactive). Besides, the relative growth (measured here: growth at 30 °C) worked out at 82%.

As for `COC(=O)c1scc2c(N3CCCCC3)cc(C(F)(F)F)nc12`, the relative growth is 90.2% (inactive). Also, the relative growth (measured here: growth at 30 °C) was found to be 95.5%.

Consider `CC(C)NC(=O)COc1ccc(-c2nn(C)c(=O)c3ccccc23)cc1`, for which the relative growth is 92.3% (inactive). For the same compound, the relative growth (measured here: growth at 30 °C) is 86.8%.

As to `Oc1c(Cl)cc(Cl)cc1C1Nc2cc(C(F)(F)F)ccc2-n2cccc21` (stereo unspecified), the relative growth was 5.2% (active). Moreover, the relative growth (measured here: growth at 30 °C) was found to be 6.75%.

With `COc1cc(C2C(C(=O)Nc3ccccn3)=C(C)NC3=C2C(=O)CCC3)cc(OC)c1OC` (stereo unspecified), the relative growth was 98.5% (inactive). Also, the relative growth (measured here: growth at 30 °C) was 93.4%.

`O=C(/C=C/c1ccccc1)OCC(=O)N1CCc2ccccc21`: the relative growth was 134% (inactive). The relative growth (measured here: growth at 30 °C) was 88.3%.
